# Measurements as given in ChEMBL document CHEMBL4808148, “HDAC6 screening dataset using tau-based substrate in an enzymatic assay yields selective inhibitors and activators” (2021).
# Screen size: about 5,600 compounds; about 390 (7%) showed an effect of 50% or more. The sample as a whole holds a higher share of strong results than the screen did.
# Target: T1, Protein deacetylase HDAC6 (Homo sapiens) (UniProt Q9UBN7)
# T1 sequence (whole entry): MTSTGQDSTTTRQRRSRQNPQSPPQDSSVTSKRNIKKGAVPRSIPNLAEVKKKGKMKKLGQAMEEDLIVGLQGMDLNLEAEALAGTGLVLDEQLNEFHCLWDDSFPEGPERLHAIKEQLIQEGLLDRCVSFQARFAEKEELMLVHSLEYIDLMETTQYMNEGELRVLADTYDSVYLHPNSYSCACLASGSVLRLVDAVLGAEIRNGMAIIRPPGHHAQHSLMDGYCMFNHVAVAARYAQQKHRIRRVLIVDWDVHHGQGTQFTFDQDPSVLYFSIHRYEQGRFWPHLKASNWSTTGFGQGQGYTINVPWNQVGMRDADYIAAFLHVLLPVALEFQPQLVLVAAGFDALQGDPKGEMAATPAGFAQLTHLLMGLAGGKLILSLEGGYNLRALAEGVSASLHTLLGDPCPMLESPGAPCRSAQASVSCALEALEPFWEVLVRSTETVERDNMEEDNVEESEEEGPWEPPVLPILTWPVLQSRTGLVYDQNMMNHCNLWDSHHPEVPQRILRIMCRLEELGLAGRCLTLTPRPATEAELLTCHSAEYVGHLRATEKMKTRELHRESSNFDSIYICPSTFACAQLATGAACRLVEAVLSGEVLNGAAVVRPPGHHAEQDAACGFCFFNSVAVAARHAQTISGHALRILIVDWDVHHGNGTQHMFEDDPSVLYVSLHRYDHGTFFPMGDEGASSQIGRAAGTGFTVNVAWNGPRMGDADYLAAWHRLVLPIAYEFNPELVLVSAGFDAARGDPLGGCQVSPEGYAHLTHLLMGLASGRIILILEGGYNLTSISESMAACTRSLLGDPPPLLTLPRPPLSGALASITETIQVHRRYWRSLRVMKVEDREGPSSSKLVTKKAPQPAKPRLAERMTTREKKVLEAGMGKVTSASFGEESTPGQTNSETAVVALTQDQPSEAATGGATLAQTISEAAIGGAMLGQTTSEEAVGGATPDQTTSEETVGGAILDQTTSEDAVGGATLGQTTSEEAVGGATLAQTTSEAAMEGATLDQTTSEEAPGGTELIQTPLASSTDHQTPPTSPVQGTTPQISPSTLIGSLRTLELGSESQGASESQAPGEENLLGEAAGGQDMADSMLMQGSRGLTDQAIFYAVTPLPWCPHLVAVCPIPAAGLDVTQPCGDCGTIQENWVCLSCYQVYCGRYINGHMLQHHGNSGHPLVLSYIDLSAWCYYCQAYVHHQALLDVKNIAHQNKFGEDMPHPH
# Conditions: at 10 µM
row,Structure (SMILES),inhibition
1,C[C@@H]1CN(CC(=O)Nc2ccc3c(c2)Cc2cccc(-c4cc(=O)cc(N5CCOCC5)o4)c2S3)C[C@H](C)O1,61%
2,COc1ccc2cc([C@H](C)C(=O)O)ccc2c1,-2.33%
3,Cc1cnc(-c2ccccc2C(C)C)nc1NCc1ccc(-n2ccnn2)cc1,23.1%
4,COc1cc(C2Oc3ccc(C4Oc5cc(O)cc(O)c5C(=O)C4O)cc3OC2CO)ccc1O (configuration not stated),-5.75%
5,O=c1c(-c2ccc(O)cc2)coc2c(C3OC(CO)C(O)C(O)C3O)c(O)ccc12 (configuration not stated),5.48%
6,O=C(O)c1cc2occc2[nH]1,21.7%
7,COc1cccc(CN(C(=O)CC(C)(C)C)[C@H]2C[C@@H](C(=O)N3CCNCC3)N(Cc3ccc4c(c3)OCO4)C2)c1,2.2%
8,O[C@@H]1[C@H](O)[C@@H](CCl)O[C@H]1n1cnc2c(NC3CC4CCC3C4)ncnc21 (mixture of isomers),17.3%
9,N[C@@H](C(=O)O)c1ccc(O)c(C(=O)O)c1,1.46%
10,O=C(/C=C/c1ccc2c(c1)OCO2)N1CCCCC1,97.2%
11,O=C(NC1CCC1)c1ccc(C#Cc2cccc(F)c2)nc1,53.6%
12,CCNCCCNCCCCNCCCNCC,4.88%
13,Fc1ccc(-c2c3cccc(C(F)(F)F)c3nn2Cc2ccc(F)cc2Cl)cc1,2.87%
14,CCCn1c(=O)c2[nH]cnc2n(-c2ccc(Cl)cc2)c1=O,20.4%
15,Cc1onc(-c2c(Cl)cccc2Cl)c1C(=O)N[C@@H]1C(=O)N([C@@H](C(=O)O)C(C)(C)C)[C@@H]1S,-9.26%
16,COc1cc2c(NC3CCN(C(C)C)CC3)nc(N3CCC(F)(F)CC3)nc2cc1OCCCN1CCCC1,-5.91%
17,CN1CCC(Nc2ncc3ncnc(Nc4ccc(F)c(Cl)c4)c3n2)CC1,20.6%
18,CCCCc1ccc(NS(=O)(=O)c2ccc(F)cc2)cc1,18.6%
19,O[C@@H]1CO[C@H]2[C@@H]1OC[C@@H]2O,0.18%
20,Nc1nncs1,6.15%
21,C[C@@H]1CCO[C@H]2Cn3cc(C(=O)NCc4ccc(F)cc4F)c(=O)c(O)c3C(=O)N12,-3.66%
22,OCc1cc([C@@H](O)CNCCCCCCOCCOCc2c(Cl)cccc2Cl)ccc1O,59.3%
23,O=C(Nc1ccccc1)C12CC1/C(=N\O)c1ccccc1O2 (configuration not stated),16.1%
24,Clc1ccc2c(c1)N=C(N1CCNCC1)c1ccccc1N2,0.45%
25,C[C@]12C=CC(=O)C=C1CC[C@@H]1[C@@H]2[C@@H](O)C[C@@]2(C)[C@H]1CC[C@]2(O)C(=O)CO,1.72%
26,NS(=O)(=O)c1cc2c(cc1Cl)NCNS2(=O)=O,-9.26%

row,Structure (SMILES),inhibition
1,O=C(Nc1ccc(Oc2ccc(Cl)cn2)c(Cl)c1)c1ccccn1,44.2%
2,CC(C)=CCC/C(C)=C/CC/C(C)=C/CC[C@]1(C)CCc2cc(O)cc(C)c2O1,-4.35%
3,CC(C)NC(=O)c1ccc(C#Cc2ccncc2)cn1,-5.33%
4,CC(C)c1ccc2c(c1)CC[C@H]1[C@](C)(CN)CCC[C@]21C,10.1%
5,CC(=O)c1c(C)c2cnc(Nc3ccc(N4CCNCC4)cn3)nc2n(C2CCCC2)c1=O,3.93%
6,Nc1nc(NCCc2ccc(O)cc2)nc2nc(-c3ccco3)nn12,67.5%
7,CCCCCCCCNC(=O)/C(C#N)=C/c1cn(CCCN(C)C)c2ccccc12,7.03%
8,Cc1cc2nc3ccc(N(C)C)cc3[s+]c2cc1N,60.9%
9,O=C(O)C[C@H](O)C[C@H](O)CCc1c(C2CC2)nc2ccccc2c1-c1ccc(F)cc1,26%
10,CC1(C)CN2C(CS/C(=N\C3CCCCC3)NC3CCCCC3)=CSC2=N1,12.2%
11,O=C1c2cccc(O)c2C(=O)c2c(O)cccc21,55.5%
12,CN(C)CCC=C1c2ccccc2COc2ccccc21,-7.53%
13,O=C(O)Cc1sc(-c2ccccc2)nc1-c1ccc(Cl)cc1,-4.01%
14,COc1ccc(-c2cc(=O)c3c(O)c(OC)c(O)cc3o2)cc1OC,85.7%
15,Cc1cc(C)c(N(Cc2ccccc2)S(=O)(=O)c2ccc(OCCNC(=O)c3cc4ccccc4o3)cc2)c(C(=O)NO)c1,71.8%
16,COc1ncc2cc(C(=O)Nc3cc(C(=O)NCc4cccc(Cl)c4)ccc3Cl)c(=O)[nH]c2n1,4.52%
17,CC(=O)Nc1ccc(NC(=S)NC(=O)c2ccc(C(C)(C)C)cc2)cc1,-1.57%
18,C[C@@H](NCc1cc(Br)cc2nc(O)c(O)nc12)P(=O)(O)O,7.12%
19,C1CCN2C[C@H]3C[C@H](CN4CCCC[C@@H]34)[C@H]2C1,30.9%
20,O=C1C=CC(=O)C2=C1C1c3ccccc3C2c2ccccc21,-5.86%
21,CCN(CC)CCOC(=O)C(Cc1cccc2ccccc12)CC1CCCO1 (configuration not stated),2%
22,CCO[C@@H](Cc1ccc(OCCc2ccc(OS(C)(=O)=O)cc2)cc1)C(=O)O,-7.27%
23,COC(=O)c1ccccc1O,25.3%
24,O=C(O)c1cc([N+](=O)[O-])ccc1NCCCc1ccccc1,109%
25,Cc1ccc(C(=O)Nc2ccc(S(=O)(=O)O)c3cc(S(=O)(=O)O)cc(S(=O)(=O)O)c23)cc1NC(=O)c1cccc(NC(=O)Nc2cccc(C(=O)Nc3cc(C(=O)Nc4ccc(S(=O)(=O)O)c5cc(S(=O)(=O)O)cc(S(=O)(=O)O)c45)ccc3C)c2)c1,32.3%
26,C[C@@]12CCC3[C@@](CC[C@@H]4[C@](C)(C(=O)O)CCC[C@@]34C)(CC1=O)C2 (some centres not stated),11.5%
